In the library only some 1.3% were active in any assay of this set; here they are far more common.
FadD28 binding = inhibitors of Mycobacterium tuberculosis FadD28 bisubstrate binding. AID 588549. FadD28 bisubstrate probe binding, fluorescence polarization. 360,000 tested, 0.22% active. inhibition, % at 12.5 µM; in the data active means inhibition above about 8.5%, passing the limit was not always enough; inconclusive means no clear call, values can overlap the other calls
BJeLR viability = BJeLR cell viability loss | 300,000 tested, 0.17% active | BJeLR (HRASV12) viability, CellTiter-Glo ATP luminescence, 48 h | inhibition, % (no concentration beside the values); in the data active means inhibition above about 50%; inconclusive means no clear call, values can overlap the other calls
RecA splice inh = inhibitors of M. tuberculosis RecA intein splicing; P9WHJ3; cell-free RecA intein splicing, fluorescence; inhibition, % (no concentration beside the values); 290,000 tested, 0.75% active; AID 2221; in the data active means inhibition above about 30%; inconclusive means no clear call, values can overlap the other calls;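 further: 0% = vehicle wells and 100% = reference inhibitor control wells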
Target sequence (P9WHJ3 whole entry, looked up, canonical isoform): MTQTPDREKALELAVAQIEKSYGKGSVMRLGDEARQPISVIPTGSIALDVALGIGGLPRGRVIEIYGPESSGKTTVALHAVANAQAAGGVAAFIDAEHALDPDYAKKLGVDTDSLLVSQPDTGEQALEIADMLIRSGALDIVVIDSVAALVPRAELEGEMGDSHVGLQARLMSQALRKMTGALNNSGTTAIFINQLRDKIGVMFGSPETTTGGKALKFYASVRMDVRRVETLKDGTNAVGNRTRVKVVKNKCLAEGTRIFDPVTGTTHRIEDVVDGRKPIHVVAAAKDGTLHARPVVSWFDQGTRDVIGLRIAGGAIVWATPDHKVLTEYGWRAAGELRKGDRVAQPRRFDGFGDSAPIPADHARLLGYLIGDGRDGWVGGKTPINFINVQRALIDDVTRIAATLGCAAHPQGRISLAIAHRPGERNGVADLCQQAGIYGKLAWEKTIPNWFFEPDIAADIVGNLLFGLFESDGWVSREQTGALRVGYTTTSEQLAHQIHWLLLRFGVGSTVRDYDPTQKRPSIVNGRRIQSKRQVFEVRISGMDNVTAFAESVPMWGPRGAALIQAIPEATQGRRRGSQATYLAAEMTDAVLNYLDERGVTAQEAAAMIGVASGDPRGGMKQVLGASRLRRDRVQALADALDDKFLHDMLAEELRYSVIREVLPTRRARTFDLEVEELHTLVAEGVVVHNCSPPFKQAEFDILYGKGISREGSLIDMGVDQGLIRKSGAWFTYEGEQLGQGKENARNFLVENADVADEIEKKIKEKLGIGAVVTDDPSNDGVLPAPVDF
Rv3671c inh = inhibits the M. tuberculosis serine protease Rv3671c; P9WHR9; inhibition, % at 5.96 µM; 320,000 tested, 0.048% active; in the data active means inhibition above about 38%;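 further: extracellular domain of Rv3671c used as enzyme; 0% = enzyme with DMSO and 100% = no enzyme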
PrP UTR inh = suppresses PrP 5' UTR mRNA reporter expression. cell-based PrP 5' UTR mRNA reporter, plate reader. inhibition, % (no concentration beside the values). AID 488862. 340,000 tested, 0.35% active; in the data active means inhibition above about 52%; further: 0 = median of the neutral control wells
UGM FP inh = Mtb UDP-galactopyranose mutase inhibition | inhibition, % at 10 µM | purified UGM, fluorescence polarization probe displacement | 320,000 tested, 0.06% active | AID 504406 | P9WIQ1; in the data active means inhibition above about 10%, passing the limit was not always enough; inconclusive means no clear call, values can overlap the other calls
PrP UTR cherry = prion 5' UTR mRNA inhibition, cherry-pick retest; shares compounds with PrP UTR inh; cell-based prion protein 5' UTR reporter, plate reader; inhibition, % at 2.5 µM; 1,100 tested, 48% active; AID 504592; in the data active means inhibition above about 54%; inconclusive means no clear call, values can overlap the other calls
Active calls of the source: *; u = inconclusive; x = no result shown; ! = a repeat was not active.

SMILES | FadD28 binding | BJeLR viability | RecA splice inh | Rv3671c inh | PrP UTR inh | UGM FP inh | PrP UTR cherry
CC(Oc1ccc(F)cc1)C(O)CCN(C)C (configuration not stated) | 0 | 1 | -3 | 5 | 74* | 4 | -12
COc1ccc(C(=O)CC(=O)c2ccc(C(C)(C)C)cc2)cc1 | -3 | x | x | x | 57* | x | -11
COc1cccc(N2CCN(C(=O)c3ccc(CS(=O)c4ccccc4Cl)o3)CC2)c1 (configuration not stated) | -3 | 46 | 0 | -1 | 35 | 0 | x
CCCN1CCN(CC(=O)Nc2nnc(C)s2)CC1 | 0 | 0 | 0 | 15 | 52* | 2 | -7
COC(=O)c1ccc(-n2c(C)nc3ccccc3c2=O)cc1 | -2 | 1 | 3 | 2 | -27 | 0 | x
O=C1c2ccccc2S(=O)(=O)N1Cc1nc2ccccc2s1 | -4 | 4 | -2 | -2 | 70* | -2 | u
COCCn1c(SCC(=O)NCc2ccc(F)cc2)nc2ccccc21 | -1 | -6 | -3 | 5 | 1 | 1 | x
N#C/C(=C\C1=C(N2CCOCC2)C(=C\c2ccc(Cl)cc2)/CC1)C(=O)Nc1ccccc1F | 0 | 5 | 1 | -50 | -22 | 0 | x
COc1ccc(N=Nc2ccc(O)c3ncccc23)cc1 | -1 | 26 | 10 | 30 | 13 | -1 | x
Cc1ccccc1C(=O)O/N=C(\N)c1ccccc1 | 0 | 1 | 1 | -4 | 56* | 1 | 55*
CC(C)CC1C(=O)N(Cc2cn(Cc3ccco3)nn2)CCS(=O)(=O)N1Cc1ccc(-c2cccc(N(C)C)c2)cc1 (configuration not stated) | -6 | x | x | x | x | x | x
Cc1cc(Cl)ccc1NC(=S)N1CCN(Cc2ccccc2)CC1 | -4 | -11 | 5 | 2 | 51* | -2 | 9
O=C(COc1ccccc1Cl)Nc1ccc(CN2CCCCC2)cc1 | -1 | -2 | -1 | 2 | 66* | 0 | -24
Cc1cc(C2=NNC(=NC3CC3)SC2)c(C)n1-c1ccccc1 | -1 | 19 | 0 | x | 94* | x | 94*
COc1ccc(-n2c(C)cc(C3=NNC(=NC4CC4)SC3)c2C)cc1 | -2 | x | x | x | -21 | x | x
COC(=O)c1cc(=O)c2c(ccc3oc(=O)ccc32)[nH]1 | -5 | x | x | x | x | x | x
COc1cc(Nc2nc3c(N)cc(C(F)(F)F)cc3nc2-c2ccccc2)cc(OC)c1OC | -3 | x | x | x | -41 | x | x
CCCn1c(=O)[nH]c(=O)c2c1nc(-c1ccccc1OC(F)F)n2CCOC | -1 | 1 | 0 | 0 | -15 | -1 | x
CCc1ccc(/C=N/NC(=O)c2cc(-c3ccncc3)nc3ccccc23)s1 | -3 | 14 | 4 | 9 | -29 | 3 | x
O=Cc1c(-c2ccccc2)cc2oc3ccccc3cc1-2 | 1 | 1 | 3 | 3 | -60 | 1 | x
COc1ccc2[nH]c(-c3cccc(F)c3)cc(=O)c2c1 | -2 | 39 | 0 | -1 | 62* | -2 | 92*
COCCOC(=O)c1[nH]c2c(c1C)C(=O)CC(c1ccco1)C2 (configuration not stated) | -2 | 16 | 1 | 5 | -5 | -1 | x
CN1CCN(c2ccc(NC(=O)N3CCc4ccccc43)cc2)CC1 | 0 | -6 | -1 | 0 | 64* | -2 | u
Cc1cnc(NC(=O)COc2ccccc2Cl)s1 | -3 | 5 | 0 | 6 | 63* | 0 | u
N#Cc1ccc(-c2cccc3nccn23)cc1 | -3 | x | x | x | x | x | x
SMILES | FadD28 binding | BJeLR viability | RecA splice inh | Rv3671c inh | PrP UTR inh | UGM FP inh | PrP UTR cherry
Nc1ccc(-c2ncc(-c3ccccc3)o2)cc1 | 4 | -1 | 2 | -5 | 76* | -1 | 64*
CCC1CCCCN1C(=S)NC(=O)c1ccc(F)c(S(=O)(=O)N2CCOCC2)c1 (configuration not stated) | -3 | 2 | 1 | -2 | 59* | -8 | 5
Cc1ccc(C(=O)c2cc([N+](=O)[O-])ccc2N2CCOCC2)c(C)c1 | -6 | 40 | 4 | -3 | 75* | x | 86*
COCCn1c(C)cc(C2=NNC(=NC3CC3)SC2)c1C | -4 | 20 | -3 | 0 | 92* | 2 | 94*
CSc1ccc(COC(=O)c2cc([N+](=O)[O-])ccc2N2CCOCC2)cc1 | -3 | 56* | 2 | -1 | 72* | 0 | 89*
O=S(=O)(Nc1cccnc1)c1cccc(C(F)(F)F)c1 | -5 | 9 | -2 | -8 | -17 | 1 | x
CCc1cc2c(SCC(=O)NC3CC3)ncnc2s1 | -4 | x | x | -2 | -10 | -2 | x
Cc1nn(-c2ccccc2)c(N2CCCC2)c1/C=N/NC(=O)c1ccccc1O | -2 | 1 | -1 | 6 | -8 | -2 | x
CC(=O)NCCc1ccc(C(=O)COC(=O)C2CCCCC2)cc1 | 1 | x | x | -1 | 72* | 0 | 34
CCC(C)C1NC(=O)C(NC(=O)C(CC(C)C)N(C)C(=O)C2CCCN2C(=O)C(C)O)C(C)OC(=O)C(Cc2ccc(OC)cc2)N(C)C(=O)C2CCCN2C(=O)C(CC(C)C)NC(=O)[C@H](C)C(=O)[C@H](C(C)C)OC(=O)CC1O (some centres not stated) | -1 | x | x | x | 94* | x | 96*
COc1ccc(Cc2c(-c3cccc(Cl)c3)nc3ccc(Cl)cn23)c(C)c1 | -4 | x | x | x | x | x | x
Cc1onc(-c2ccccc2Cl)c1-c1nc(-c2ccccn2)no1 | -4 | -16 | 9 | -11 | -10 | 2 | x
CC(C)C(C(=O)O)N1C(=O)/C(=C/c2cccn2C)SC1=S (configuration not stated) | 3 | x | x | -5 | -10 | 1 | x
COc1ccccc1OCCC(=O)OCC(=O)NCc1ccc(F)cc1 | -3 | x | x | 5 | 88* | 0 | 10
COc1ccc(-c2ccnc3cc(C(=O)O)nn23)cc1 | -3 | 0 | -25 | 4 | 84* | 1 | -9
O=C(Nc1cc(Cl)cc2c1-c1ccc(Cl)cc1C2O)C(Cl)Cl (configuration not stated) | -2 | x | x | x | 4 | x | x
Oc1ccc2c3c1O[C@H]1[C@@H](O)CC[C@@]4(O)[C@@H](C2)N(CC2CCC2)CC[C@]314 | -2 | -3 | -1 | -1 | 63*! | 0 | -6
Cc1ccccc1OCC(=O)Nc1cccc(C(=O)O)c1 | -1 | 4 | -1 | x | 76* | x | 77*
